In test [1] the target is Calcium and integrin-binding protein 1 (Homo sapiens) (UniProt Q99828). The test is described as follows: Primary qHTS for Identification of Calcium Integrin Binding Protein 1 (CIB1) Competitor (AID 1508620). Note: potency is the fitted concentration of half-maximal effect. The essentials:
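Fluorescence polarization competition: CIB1-GST (1 uM final) preincubated with compound 15 min at room temperature, then FITC-labeled alphaIIb peptide (100 nM final) added for another 15 min. Polarization read at Ex 480/Em 540.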

The target is the same in test [2]. The test can be described thus: Confirmatory qHTS for Identification of Calcium Integrin Binding Protein 1 (CIB1) Competitor (AID 1508617). Note: nearly all actives have a fitted effect of over 65% in size. Note: potency is the fitted concentration of half-maximal effect. The essentials: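 Binding competition between test compounds and fluorescent alphaIIb peptide for 1 uM CIB1-GST is monitored by FP at 480/540 nm. Final compound range is up to 114 uM; unlabeled peptide serves as reference competitor.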
(Quantitative high-throughput screening tests each substance at several concentrations.)

Test [3] can be described thus: Primary qHTS for small molecule stabilizers of the endoplasmic reticulum resident proteome: Secreted ER Calcium Modulated Protein (SERCaMP) assay (AID 1508630). A digest of the protocol:
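GLuc-SERCaMP-expressing SH-SY5Y cells, pretreated 16 h with compound, are challenged with thapsigargin to empty ER calcium stores; after 4 h, coelenterazine is added directly to the medium and luminescence is imaged.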

Test [4] is described as follows: Primary qHTS for inhibitors of nuclear receptor binding SET domain protein 2 (NSD2) in an isogenic RCH-ACV NSD2 p.E1099K mutant (9B) (AID 1645876). Note: potency is the fitted concentration of half-maximal effect; nearly all actives have a fitted effect of over 70% in size.
A short description of test [5]: Primary qHTS for inhibitors of nuclear receptor binding SET domain protein 2 (NSD2) in an RCH-ACV wild type WT cells (2C) (AID 1645877). Note: potency is the fitted concentration of half-maximal effect; nearly all actives have a fitted effect of over 70% in size.
Test [6] can be described thus: Validation qHTS assay for inhibitors of Activation Induced Cytidine Deaminase (AID): UDG Counterscreen signal (AID 1347427). A digest of the protocol: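 Counterscreen read of UDG activity (2 U/mL, 4/3x) in the FRET deamination format with AID (1 uM, 4/3x), DJC20/DJC23 substrates (250 nM, 4x), 4 h at room temperature. NaOH stop, fluorescence at 560 ex/665 em.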
Test [7] concerns the target Single-stranded DNA cytosine deaminase (Homo sapiens) (UniProt Q9GZX7). The test can be described thus: Validation qHTS assay for inhibitors of Activation Induced Cytidine Deaminase (AID): AID signal (AID 1347429). A digest of the protocol: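 In this coupled qHTS, AID deaminates a FRET-labelled ssDNA substrate in the presence of UDG over 4 hr at room temperature. Compounds span up to 114 uM final.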

Test [8] concerns the target Cytochrome P450 2C9 (Homo sapiens) (UniProt P11712). The test can be described thus: Cytochrome P450 family 2 subfamily C member 9 (CYP2C9) small molecule antagonists: luciferase biochemical (cell-free) qHTS assay (AID 1645842; active = well fitted curve in the direction sought with a large enough effect in the repeat runs; an effect the other way counts as inactive or inconclusive; note: potency is the fitted concentration of half-maximal effect; nearly all actives have a fitted effect of over 55% in size). A digest of the protocol:
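Luminescence, after 20 min with luciferin detection reagent, reflected CYP2C9 turnover during a 1 h NADPH-driven reaction at 37C. Enzyme-substrate mix contained 0.4% bovine serum albumin and was preincubated with compound 10 min at room temperature.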

A short description of test [9]: Primary qHTS for inhibitors of La Crosse Virus (LACV) - induced cell death in SH-SY5Y cells (AID 1508616).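 Note: top concentration of the series differs between compounds; higher means more rescue of cells from virus-induced death.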 A digest of the protocol: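 Readout was luminescence from ATPLite 1step added after a 6-day LACV infection (0.01 MOI) of SH-SY5Y cells that had received pin-transferred compound 24 hr after seeding.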
Test [10] can be described thus: Counterscreen qHTS for small molecule stabilizers of the endoplasmic reticulum resident proteome: GLuc-NoTag assay (AID 1508627). Note: potency is the fitted concentration of half-maximal effect. A digest of the protocol:
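SH-SY5Y cells stably expressing constitutively secreted GLuc (no SERCaMP tag) were pre-incubated 5 h, treated with compound for 19 h, then 100 nM thapsigargin for 4 h at 37C; medium GLuc read by coelenterazine luminescence.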
For orientation: A counterscreen serves to expose hits that act by an unwanted route or on another target.

A short description of test [11]: Confirmatory qHTS for small molecule stabilizers of the endoplasmic reticulum resident proteome: Secreted ER Calcium Modulated Protein (SERCaMP) assay (AID 1508628).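 Note: SH-SY5Y cells given compound 16 h then thapsigargin 100 nM for 4 h; series mostly up to about 76 µM; nearly all actives have a fitted effect of over 40% in size.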 The essentials:
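We seeded SH-SY5Y-GLuc-SERCaMP cells, added compounds (three concentrations in the primary run, eleven up to 76.6 uM in confirmation), incubated 16 h, depleted ER calcium with thapsigargin, and read luciferase 4 h later.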

A short description of test [12]: Cell Viability qHTS for small molecule stabilizers of the endoplasmic reticulum resident proteome (AID 1508629).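 Note: potency is the fitted concentration of half-maximal effect; compound exposure about 46 h in total before the viability read.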 The following applies: cell viability counter-screen, 100 nM thapsigargin for final 4 h. The text has this:
Assay Provider: Brandon K. Harvey Ph.D.
National Institute on Drug Abuse, National Institutes of Health, Baltimore, MD
Endoplasmic reticulum (ER) dysregulation is associated with human pathologies including neurodegenerative, cardiovascular, muscular, and diabetic conditions. Maintenance of ER calcium is critical for functions of the ER and its depletion can lead to loss of ER resident proteins, in a process termed exodosis. Therapeutic compounds capable of attenuating the redistribution of ER proteins under pathological conditions may slow or stop disease progression. To identify such compounds, we performed a quantitative high-throughput screen (qHTS) using the SERCaMP assay, which monitors secretion of ER resident proteins triggered by calcium depletion.
SERCaMP was initially developed as a reporter of ER calcium homeostasis using a Gaussia luciferase with a modified signal peptide and carboxy-terminus (GLuc-SERCaMP), modifications that confer secretion of the reporter in response to ER calcium depletion (Henderson et al., 2014). The assay was used to screen 9,501 compounds, including a collection of drugs approved by the FDA (US), EMA (EU), NHI (Japan), and HC (Canada) regulatory agencies (Huang et al., 2011). Since the SERCaMP reporter reflects the exodosis phenomenon (Trychta et al., 2018a), compounds identified in the screen have the potential to prevent exodosis by different mechanisms such as stabilizing ER calcium or augmenting ERS retrieval.
1. Henderson, M.J., Wires, E.S., Trychta, K.A., Richie, C.T., and Harvey, B.K. (2014). SERCaMP: a carboxy-terminal protein modification that enables monitoring of ER calcium homeostasis. Mol Biol Cell 25, 2828-2839.
2. Huang, R., Southall, N., Wang, Y., Yasgar, A., Shinn, P., Jadhav, A., Nguyen, D.T., and Austin, C.P. (2011). […]
9; Detection; Luminescence; ViewLux imaging system […]
7; Cell viability was measured using the CellTiter-Glo Luminescent Cell Viability Assay (Promega). […]
9; Luminescence was measured using a ViewLux CCD imaging system (Perkin Elmer) equipped with clear filters.

For test [13], the target named is Cytochrome P450 2D6 (Homo sapiens) (UniProt P10635). The test is described as follows: Cytochrome P450 family 2 subfamily D member 6 (CYP2D6) small molecule antagonists: luciferase biochemical (cell-free) qHTS assay (AID 1645840; active = well fitted curve in the direction sought with a large enough effect in the repeat runs; an effect the other way counts as inactive or inconclusive; note: potency is the fitted concentration of half-maximal effect; nearly all actives have a fitted effect of over 55% in size). A digest of the protocol: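 P450-Glo luminescent screen: recombinant CYP2D6 enzyme–proluciferin substrate mix preincubated with compound 10 min at room temperature, then NADPH regeneration added for 1 h at room temperature. Detection reagent added for 20 min; luciferin light read as relative luminescence units.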

Test [14] can be described thus: A High-Content qHTS Against Drug Library for the Identification of Small Molecules that Inhibit DYT1 Early Onset Primary Dystonia-Associated Cell Pathology (AID 1645839; calls by dose curve; note: series mostly up to about 46 µM). A digest of the protocol:
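Readout: %pathology, the punctate EGFP-TorsinA distribution from imaging, as the primary channel and cell count as the toxicity counterscreen. HEK293 Flp-In cells expressing delE TorsinA were induced with tetracycline and treated with compound for 48 h.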

Values joined by “and” are separate entries in the source; they are usually repeats but may differ in a detail not shown here. Equal values may be shown once. A number with no mark means an inactive call. Inconclusive results are not listed. Active and inactive are the calls of the source. Unless noted, calls come from the whole dose curve; as a rule, active = well fitted curve in the direction sought with a large enough effect; inconclusive = small, poorly fitted or top-dose-only effect, or another doubt; inactive = no such curve, though single readings can be large; an effect the other way counts as inactive or inconclusive.

Chain of Cytochrome P450 2D6 (Homo sapiens) (P10635 whole entry, looked up): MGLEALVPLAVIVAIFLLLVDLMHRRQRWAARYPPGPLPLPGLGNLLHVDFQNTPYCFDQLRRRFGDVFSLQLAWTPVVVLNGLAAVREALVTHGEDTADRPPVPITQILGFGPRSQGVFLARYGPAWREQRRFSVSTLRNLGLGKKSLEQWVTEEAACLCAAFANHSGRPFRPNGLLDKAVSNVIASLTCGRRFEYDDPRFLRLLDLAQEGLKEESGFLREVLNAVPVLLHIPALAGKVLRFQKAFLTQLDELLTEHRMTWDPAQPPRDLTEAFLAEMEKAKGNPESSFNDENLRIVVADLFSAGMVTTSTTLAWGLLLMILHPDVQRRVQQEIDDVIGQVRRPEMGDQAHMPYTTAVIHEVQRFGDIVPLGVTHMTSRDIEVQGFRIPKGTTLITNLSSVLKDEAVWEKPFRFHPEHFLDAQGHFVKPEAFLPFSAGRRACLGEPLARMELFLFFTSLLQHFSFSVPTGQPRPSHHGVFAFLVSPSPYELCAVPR
Chain of Calcium and integrin-binding protein 1 (Homo sapiens) (Q99828 whole entry, looked up): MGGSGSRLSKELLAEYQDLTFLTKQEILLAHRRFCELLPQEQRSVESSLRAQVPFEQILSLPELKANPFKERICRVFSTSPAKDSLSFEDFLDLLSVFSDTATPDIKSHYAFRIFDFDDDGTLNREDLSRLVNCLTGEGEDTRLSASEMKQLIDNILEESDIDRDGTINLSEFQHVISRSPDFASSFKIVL
Chain of Cytochrome P450 2C9 (Homo sapiens) (P11712 whole entry, looked up): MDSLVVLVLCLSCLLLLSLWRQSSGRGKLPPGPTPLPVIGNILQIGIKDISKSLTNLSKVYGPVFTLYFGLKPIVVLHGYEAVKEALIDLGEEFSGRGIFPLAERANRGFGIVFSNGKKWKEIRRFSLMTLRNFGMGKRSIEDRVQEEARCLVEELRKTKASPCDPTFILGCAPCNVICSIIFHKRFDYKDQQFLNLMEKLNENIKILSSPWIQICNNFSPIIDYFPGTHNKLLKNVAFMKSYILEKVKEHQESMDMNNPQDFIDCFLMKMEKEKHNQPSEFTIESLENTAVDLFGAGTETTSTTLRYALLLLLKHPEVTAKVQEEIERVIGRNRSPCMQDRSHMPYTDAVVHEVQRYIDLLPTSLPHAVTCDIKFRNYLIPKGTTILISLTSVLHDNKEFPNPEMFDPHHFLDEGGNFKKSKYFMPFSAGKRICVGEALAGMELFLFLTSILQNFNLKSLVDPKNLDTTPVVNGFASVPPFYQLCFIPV
Chain of Single-stranded DNA cytosine deaminase (Homo sapiens) (Q9GZX7 whole entry, looked up): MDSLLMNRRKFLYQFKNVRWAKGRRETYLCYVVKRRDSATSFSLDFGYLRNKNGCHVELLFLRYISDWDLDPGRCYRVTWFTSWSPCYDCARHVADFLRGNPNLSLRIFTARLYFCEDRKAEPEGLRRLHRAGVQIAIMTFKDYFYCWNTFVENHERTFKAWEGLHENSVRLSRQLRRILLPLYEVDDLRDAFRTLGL

For the compound `O=C(O)C1=CC(O)C(O)[C@H](O)C1` (stereo partly specified), the Potency result in test [1] was “inactive”.
The same measure, in the same setting: with `COc1ccc2cc1Oc1ccc(cc1)C[C@H]1c3cc(c(OC)cc3CCN1C)Oc1c(OC)c(OC)cc3c1[C@H](C2)N(C)CC3` the entry was “inactive”.
With `CO[C@@H]1C(N(C)C(=O)c2ccccc2)C[C@H]2O[C@]1(C)n1c3ccccc3c3c4c(c5c6ccccc6n2c5c31)C(=O)NC4=O` (stereo partly specified), the Potency in test [2] is 15.8 µM (active); in test [1], 19.2 µM (active); in test [4], 1.66 µM (active); in test [5], 1.32 µM (active). In addition, the Potency entry in [3] was “inactive”.
On to `CNC(=O)c1cc(COc2nnc(Nc3ccc(Cl)cc3)c3ccoc23)ccn1`, for which the Potency result in test [1] was “inactive”.
Take `C[C@H]1O[C@@H](n2cc(F)c(=O)[nH]c2=O)[C@H](O)[C@H]1O`: the compound was called inactive in test [6] and in [7].
With `CNC(=O)[C@H](CC1=CN=C2C=CCC=C12)NC(=O)[C@@H](CC(=O)NO)CC(C)C`, the Potency result in [1] is “inactive”.
The same measure, in the same setting: with `C=C1[C@H](n2cnc3c(=O)[nH]c(N)nc32)C[C@H](O)[C@H]1CO` the entry was “inactive”; with `Fc1ccc(C(c2ccc(F)cc2)N2CCN(CC=Cc3ccccc3)CC2)cc1`, 19.2 µM (active).
In the case of `C[C@H]1COC2=C1C(=O)C(=O)c1c2ccc2c1CCCC2(C)C`, the Potency result in test [2] and in [3] was “inactive” in each case. Besides, the Potency in test [8] is 19 µM (active).
For `O=C(CCCN1CCN(c2ccc(F)cc2)CC1)NC1c2ccccc2CSc2ccccc21` (stereo unspecified), in test [9], the result was inactive. Also, the Potency entry in test [1] and in [11] was “inactive” in each case. The Potency was 39.8 µM (active) in test [10], 25.1 µM (active) in test [12], 4.36 µM (active) in test [13] and 8.71 µM (active) in test [8].
`O[C@@H](COc1cccc2ncccc12)CN1CCN(C2c3ccccc3[C@@H]3[C@H](c4ccccc42)C3(F)F)CC1` (stereo partly specified): in test [9], the compound was called inactive. In addition, the Potency result in test [1], in [10] and in test [3] was “inactive” each time. The Potency is 13.8 µM (active) and 10.7 µM (active) in [13]; 10.7 µM (active) in test [8]; 15 µM (active) in test [4]; 10.6 µM (active) in test [5].
As for `Cc1ccc(NC(=O)Nc2cc(C(F)(F)F)ccc2F)cc1Nc1ccc2c(c1)NC(=O)C2=Cc1ccc[nH]1`, in [1], the Potency result was “inactive”.
Still for that read-out and setting: with `Cc1cc(CS(=O)(=O)c2ccccc2)cc(OCc2ccc(CN3CCC[C@H]3CO)cc2)c1` the entry was “inactive”.
On the same count and under the same terms, with `C[C@@H](O)[C@H]1C(=O)N2C(C(=O)OCOC(=O)C(C)(C)C)=C(SC3CN(C4=NCCS4)C3)[C@H](C)[C@H]12` the entry was “inactive”.
On to `O=C(C=Cc1ccc(O)cc1)c1ccc(O)cc1O`, for which the Potency entry in test [1] was “inactive”.
For `CCCCC[C@H](O)C=C[C@H]1[C@H](O)CC(=O)[C@H]1CCCCCCC(=O)O`, in test [1], the Potency entry was “inactive”.
In the case of `C[C@@H]1C[C@H]2[C@@H]3CCC4=CC(=O)C=C[C@]4(C)[C@@]3(F)[C@@H](O)C[C@]2(C)[C@@]1(O)C(=O)CO`, the result in test [9] and in test [14] was inactive. For the same compound, the Potency result in test [1] and in [3] was “inactive” in each case. Moreover, the Potency in test [5] is 0.0332 µM (active).

The values are drawn from PubChem BioAssay (NCATS).
